Assay [1] addresses Lysosomal acid glucosylceramidase (Homo sapiens) (UniProt P04062). Kind of assay: Glucocerebrosidase-p2 (AID 348; in the data active means potency below about 10 µM; further: potency means the concentration at half of the fitted maximal effect). The note with it: purified GBA, blue fluorogenic substrate, 40 min. An outline of the steps:
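Compounds titrated from 0.6 nM upwards against 0.2 nM enzyme in pH 5.9 citric acid/KH2PO4, taurocholate, tween-20; blue fluorogenic substrate 80 uM, 40 min room temperature, stopped and read Ex 365/Em 440 for AC50.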

Assay [2] can be described thus: AP1 Signaling Pathway (AID 357). Further: on the % scale 0 is the no-effect control and ±100 the full control effect. The note with it: ME-180 AP-1-bla reporter, EGF-induced, beta-lactamase ratio, 5 h. The gist of the method: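 Modulation of EGF-driven AP-1 transcription was assessed with a beta-lactamase reporter in ME-180 cells. Compound and EC50 EGF were co-incubated 5 hours at 37 °C before 2.5-hour CCF4 loading at room temperature and dual-emission reading.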

Assay [3] addresses Cytochrome P450 1A2 (Homo sapiens) (UniProt P05177). The assay can be described thus: p450-cyp1a2 (AID 410; calls by dose curve; further: potency means the concentration at half of the fitted maximal effect;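 on activity change, negative = inhibition: -100% = full effect of reference inhibitor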). The note with it: recombinant CYP1A2, luciferin-ME demethylation, luminescence; series mostly up to 57 µM. The gist of the method: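 Luminescent readout of luciferin formed from Luciferin-ME by human CYP1A2; data normalized against complete inhibition by 57 uM furafylline. Enzyme 20nM, substrate 100uM at Km, 100mM KPO4 buffer, 60 min reaction at room temperature.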

Assay [4] in a line: NFAT Signaling Pathway (AID 444).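 Further: carbachol stimulus at about its EC50 of 1 µM final; on the % scale 0 is the no-effect control and ±100 the full control effect.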 The note with it: Jurkat NFAT-bla M1, carbachol, beta-lactamase ratio, 5 h; at 7.69 µM (top of the series) unless noted. The gist of the method:
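Jurkat cells with NFAT-driven β-lactamase reporter and co-expressed M1 receptor, stimulated with carbachol (final 1 uM, ~EC50), compound titration, 5 h at 37 °C. CCF4 loaded 1 h at RT; 460/530 nm ratio gave %activity and AC50.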

Assay [5] is described as follows: Stat Signaling Pathway (AID 446).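 Further: ME-180 cervical cancer cells given 40 pM IL-6 alongside compound; SIE-controlled beta-lactamase reporter measured as 460/530 nm FRET emission ratio; on the % scale 0 is the no-effect control and ±100 the full control effect.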 The note with it: ME-180 SIE beta-lactamase reporter, IL-6 stimulated, 5 h. An outline of the steps:
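ME-180 SIE-bla cells; overnight plating; cpd + IL-6 40 pM, 5 h, 37 C; LiveBLAzer 2.5 h RT; 460/530 nm emission ratio. Normalized to 300 pM IL-6 and 125 nM JAK inhibitor controls.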

For assay [6], the target named is Glucocorticoid receptor (Homo sapiens) (UniProt P04150). The assay can be described thus: GR-GFP Redistribution (AID 450;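 active means compounds whose dose series gives a full or clear partial fitted curve of increased nuclear translocation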; further: potency means the concentration at half of the fitted maximal effect). The note with it: U2OS GR-GFP nuclear translocation, laser cytometry, 2 h.
Chain of Glucocorticoid receptor (Homo sapiens) (P04150 whole entry, looked up): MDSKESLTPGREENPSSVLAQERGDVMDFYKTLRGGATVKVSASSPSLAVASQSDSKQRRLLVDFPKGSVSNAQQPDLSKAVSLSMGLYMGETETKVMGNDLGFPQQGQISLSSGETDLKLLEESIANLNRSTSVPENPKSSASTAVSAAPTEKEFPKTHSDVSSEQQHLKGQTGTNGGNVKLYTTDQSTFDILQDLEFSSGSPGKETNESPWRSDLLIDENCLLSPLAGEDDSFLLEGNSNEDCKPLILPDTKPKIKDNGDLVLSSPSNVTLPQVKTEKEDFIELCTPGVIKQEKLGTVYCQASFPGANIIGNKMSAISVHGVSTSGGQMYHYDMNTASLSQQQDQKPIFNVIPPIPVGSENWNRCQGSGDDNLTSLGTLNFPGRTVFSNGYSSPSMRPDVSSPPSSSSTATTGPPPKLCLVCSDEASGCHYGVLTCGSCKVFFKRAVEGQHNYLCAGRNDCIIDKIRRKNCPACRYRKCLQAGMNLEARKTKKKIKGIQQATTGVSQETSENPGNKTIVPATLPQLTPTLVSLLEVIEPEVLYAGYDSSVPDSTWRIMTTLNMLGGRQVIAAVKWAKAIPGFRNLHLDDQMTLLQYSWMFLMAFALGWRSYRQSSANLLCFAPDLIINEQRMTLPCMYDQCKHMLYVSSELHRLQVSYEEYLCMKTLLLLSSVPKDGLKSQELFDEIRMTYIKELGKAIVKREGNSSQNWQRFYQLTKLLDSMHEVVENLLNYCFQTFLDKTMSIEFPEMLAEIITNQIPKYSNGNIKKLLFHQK
Assay [7] shares this target. Kind of assay: GR-EFC Redistribution (AID 451; calls by dose curve; further: potency means the concentration at half of the fitted maximal effect). The note with it: CHO-K1 GR-EFC translocation, beta-gal luminescence, 2 h. The gist of the method:
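CHO-K1 cells expressing nuclear EA and GR-ED fragments of b-gal; compounds titrated up to 46 uM final, 2 h at 37 C. GR nuclear translocation read as complemented b-gal luminescence after 1 h RT detection.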

Assay [8] deals with Mitogen-activated protein kinase 10 (Mus musculus) (UniProt Q61831). Kind of assay: JNK3 AlphaScreen Assay (AID 530).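 Further: kinase came from lysate of stimulated human HepG2 cells; signal reports phosphorylation of biotinylated GST-cJun 1-79 at Ser73 with 10 µM ATP; on the % scale 0 is the no-effect control and ±100 the full control effect.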 The note with it: JNK3 lysate, c-Jun phosphorylation; series mostly up to 57.1 µM. An outline of the steps:
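Pre-activated (IL-1β/TNFα) JNK3 in HepG2 lysates phosphorylates biotin-GST-cJun(1-79), 10 uM ATP; anti-phospho-cJun(Ser73) AlphaScreen read at room temperature, pH 7.6 Tris buffer. Compounds pre-incubated 15 min as titrations.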

Assay [9] deals with 3',5'-cyclic-AMP phosphodiesterase 4B (Homo sapiens) (UniProt Q07343). The assay can be described thus: qHTS Assay for Inhibitors of PDE-IV (AID 607; active means well fitted activation curve with a large enough effect in the main read-out, with a control signal flat, not every such curve was filed as active; further: % of control where 0% means no effect). The note with it: HEK293 ACTOne CNG channel cells, membrane potential fluorescence; series mostly up to 22.9 µM. An outline of the steps:
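ACTOne HEK293 cells carry a modified cAMP-gated CNG channel and express endogenous PDE4; plated 1000 cells/well, compounds up to 22.9 uM final. Membrane-potential dye fluorescence (ex 535/em 590) was read; parental cells received 10 uM forskolin + 100 uM RO 20-1724.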

Assay [10] deals with Cytochrome P450 3A4 (Homo sapiens) (UniProt P08684). Kind of assay: qHTS Assay for Activators of Cytochrome P450 3A4 (AID 885; active means well fitted curve in the direction sought with a large enough effect; an effect the other way counts as inactive or inconclusive; further: nearly all actives have a fitted effect of over 65% in size). The note with it: recombinant CYP3A4, Luciferin-PPXE luminescence, 60 min; series mostly up to 57.1 µM. The gist of the method:
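20nM CYP3A4 + 25uM Luciferin-PPXE (=KM), 200mM KPO4; cpd 10 min RT; NADPH regen, 60 min RT; stop w/ detection buffer, 20 min; luminescence. Normalized to 57 uM ketoconazole.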
On the technique in general: In qHTS, concentration-response curves come from the screen itself.

A short description of assay [11]: qHTS Assay for Identification of Small Molecule Agonists for Hypoxia Response Element Signaling Pathway (AID 914; active means well fitted activation curve with a large enough effect in the signal ratio, with a control signal flat, not every such curve was filed as active; the % refers to the signal ratio; further: % of control where 0% means no effect). The note with it: ME-180 (cervical carcinoma) HRE-bla reporter, beta-lactamase ratio, CoCl2, 17 h; activation: stronger effect = higher value. An outline of the steps: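 HRE-bla ME-180 assay for agonist-like enhancement of an EC50 CoCl2 stimulus: 17 h at 37 degrees Celsius, CCF4 for 2.5 h, ratiometric 460/530 nm signal converted to %Activity and fitted to AC50.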

The nature of assay [12]: Confirmation and Secondary Assay for Modulators of Hemoglobin Beta Chain Splicing at IVS2 705 locus (AID 930; active means well fitted curve in the direction sought with a large enough effect; an effect the other way counts as inactive or inconclusive;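 further: HeLa cells stably expressing the EGFP-705 splicing reporter; GFP fluorescence per well restored by corrected splicing of the IVS2-705 intron in EGFP; % of control where 0% means no effect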). The note with it: HeLa EGFP-705 splicing reporter, GFP fluorescence, 48 h; series mostly up to 38.3 µM. An outline of the steps: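 HeLa IVS2-705 EGFP reporter cells, 500/well, compound 2 d at 37C; correct splicing yields fluorescent EGFP. Control: 500 nM antisense PNA. Read-out: total peak GFP intensity.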

Assay [13] can be described thus: qHTS Assay for Lipid Storage Modulators (AID 1519; calls by dose curve). The note with it: Drosophila S3 cells, BODIPY lipid droplet/cell ratio, laser cytometry, cells loaded with oleic acid. The gist of the method: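 Cells seeded at 5,000 per well were treated with compounds over a concentration series and loaded with oleic acid (400 uM, as added). Lipid droplet fluorescence (488 nm excitation, 500-530 nm channel) was read by laser-scanning cytometry and normalized to 20 uM Triacsin C.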

Assay [14] deals with Ubiquitin carboxyl-terminal hydrolase 1 (Homo sapiens) (UniProt O94782). The assay can be described thus: Inhibitors of USP1/UAF1: Pilot qHTS (AID 504865; active means well fitted curve in the direction sought with a large enough effect; an effect the other way counts as inactive or inconclusive; further: nearly all actives have a fitted effect of over 35% in size; further: potency means the concentration at half of the fitted maximal effect). The note with it: purified USP1/UAF1, Ub-rhodamine cleavage fluorescence; series mostly up to 54.9 µM. An outline of the steps: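 Kinetic fluorescence assay: 1nM USP1/UAF1, 15 min compound preincubation, then 150nM Ub-Rho; 480/540 nm.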
Chain of Ubiquitin carboxyl-terminal hydrolase 1 (Homo sapiens) (O94782 whole entry, looked up): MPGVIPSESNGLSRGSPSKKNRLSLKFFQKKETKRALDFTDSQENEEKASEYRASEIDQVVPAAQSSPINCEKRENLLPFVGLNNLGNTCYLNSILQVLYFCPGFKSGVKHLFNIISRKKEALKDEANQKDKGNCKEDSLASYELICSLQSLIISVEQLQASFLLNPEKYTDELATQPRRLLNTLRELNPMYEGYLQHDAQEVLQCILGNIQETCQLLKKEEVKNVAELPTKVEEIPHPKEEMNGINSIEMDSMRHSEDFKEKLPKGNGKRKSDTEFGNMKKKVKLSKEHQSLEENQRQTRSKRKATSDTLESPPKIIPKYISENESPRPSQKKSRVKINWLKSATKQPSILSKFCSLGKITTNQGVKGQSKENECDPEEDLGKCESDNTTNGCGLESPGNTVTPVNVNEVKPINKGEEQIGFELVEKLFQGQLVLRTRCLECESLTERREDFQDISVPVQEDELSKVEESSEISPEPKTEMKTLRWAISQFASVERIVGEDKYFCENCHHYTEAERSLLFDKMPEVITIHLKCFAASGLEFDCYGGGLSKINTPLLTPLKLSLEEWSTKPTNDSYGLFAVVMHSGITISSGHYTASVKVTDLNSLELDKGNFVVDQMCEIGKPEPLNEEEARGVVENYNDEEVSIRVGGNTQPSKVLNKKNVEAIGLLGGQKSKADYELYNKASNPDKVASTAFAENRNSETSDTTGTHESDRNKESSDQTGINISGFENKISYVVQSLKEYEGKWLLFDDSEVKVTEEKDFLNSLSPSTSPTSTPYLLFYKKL

A short description of assay [15]: qHTS profiling for inhibitors of Plasmodium falciparum proliferation (AID 504749; active means well fitted curve in the direction sought with a large enough effect; an effect the other way counts as inactive or inconclusive;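 further: 0% = DMSO vehicle and full inhibition = artemisinin control; nearly all actives have a fitted effect of over 60% in size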). The note with it: P. falciparum in erythrocytes, SYBR Green DNA, 72 h, at 28.7 µM (top of the series). An outline of the steps:
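P. falciparum-infected erythrocytes (0.3% parasitemia, 2.5% hematocrit) incubated with compound 72 h at 37 C, 5% CO2. Parasite DNA detected by SYBR Green after lysis, overnight at room temperature; normalised to 0.29 uM artemisinin and DMSO.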

The target in assay [16] is Cytochrome P450 3A4 (Homo sapiens) (UniProt P08684). The assay can be described thus: qHTS Assay for Inhibitors and Substrates of Cytochrome P450 3A4 (AID 884; active means well fitted curve in the direction sought with a large enough effect; an effect the other way counts as inactive or inconclusive; further: nearly all actives have a fitted effect of over 50% in size; further: potency means the concentration at half of the fitted maximal effect). The note with it: recombinant CYP3A4, Luciferin-PPXE luminescence; series mostly up to 57.1 µM. An outline of the steps: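 20 nM human CYP3A4 with 25 uM Luciferin-PPXE (at KM) in 200 mM KPO4, preincubated 10 min with compound; NADPH regeneration started a 60 min RT reaction. Luciferin detected by luminescence, normalized to 57 uM ketoconazole as full inhibition.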
Chain of Cytochrome P450 3A4 (Homo sapiens) (P08684 whole entry, looked up): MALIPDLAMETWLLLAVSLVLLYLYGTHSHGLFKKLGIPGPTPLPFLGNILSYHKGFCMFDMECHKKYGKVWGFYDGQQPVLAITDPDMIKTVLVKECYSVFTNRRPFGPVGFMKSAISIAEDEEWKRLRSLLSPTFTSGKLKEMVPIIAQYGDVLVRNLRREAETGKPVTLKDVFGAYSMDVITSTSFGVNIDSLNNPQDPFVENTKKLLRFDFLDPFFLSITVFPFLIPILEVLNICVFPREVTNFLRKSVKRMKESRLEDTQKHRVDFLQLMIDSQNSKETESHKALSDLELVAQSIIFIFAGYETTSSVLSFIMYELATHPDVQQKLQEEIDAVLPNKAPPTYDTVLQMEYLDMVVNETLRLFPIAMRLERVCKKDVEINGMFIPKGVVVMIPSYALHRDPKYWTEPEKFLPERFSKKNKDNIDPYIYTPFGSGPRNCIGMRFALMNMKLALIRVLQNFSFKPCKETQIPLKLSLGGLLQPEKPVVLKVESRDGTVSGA

Assay [17] in a line: Confirmation and Secondary Assay for Modulators of Hemoglobin Beta Chain Splicing at IVS2 654 locus (AID 910; active means well fitted curve in the direction sought with a large enough effect; an effect the other way counts as inactive or inconclusive;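 further: HeLa cells stably carrying EGFP split by mutant beta-globin IVS2-654 intron; % of control where 0% means no effect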). The note with it: HeLa EGFP-654 splicing reporter, GFP fluorescence, 48 h; series mostly up to 38.3 µM. An outline of the steps:
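HeLa cells stably expressing EGFP interrupted by β-globin IVS2-654 intron, seeded overnight in Opti-MEM/2% FCS, then treated 2 days at 37 °C. Restored splicing read as total peak GFP intensity per well by laser scanning cytometry (488 nm excitation, 500–520 nm emission); 500 nM antisense PNA as control.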

Assay [18] addresses Cytochrome P450 2C19 (Homo sapiens) (UniProt P33261). Kind of assay: qHTS Assay for Inhibitors and Substrates of Cytochrome P450 2C19 (AID 899; active means well fitted curve in the direction sought with a large enough effect; an effect the other way counts as inactive or inconclusive; further: potency means the concentration at half of the fitted maximal effect; nearly all actives have a fitted effect of over 60% in size). The note with it: recombinant CYP2C19, luciferin-H EGE luminescence; series mostly up to 57.1 µM. An outline of the steps: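 5 nM human CYP2C19 with 10uM Luciferin-H EGE (at KM) in 50mM KPO4, compound preincubated 10 min at 37C, then NADPH regeneration for 60 min at 37C. Luciferin read by luminescence after detection reagent; normalized to 57uM ketoconazole as full inhibition.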

[19] abbreviates: at 7.69 µM (top of the series) unless noted.
The mark [20] stands for this setting: measured here: cell count channel max response.
Where [21] appears, read: measured here: lipid channel max response.

Where “and” joins values, the source holds several entries; their conditions need not be identical. Identical values can stand only once. Results filed as inconclusive are left out. Calls of active or inactive are those of the source. Unless noted, the call rests on the fitted dose curve; in most records, active means well fitted curve in either direction with a large enough effect (not every such curve was filed as active); inconclusive means small, poorly fitted or top-dose-only effect, or another doubt; inactive means flat fitted curve, though single readings scatter. Some results are limits rather than exact numbers.

Chain of 3',5'-cyclic-AMP phosphodiesterase 4B (Homo sapiens) (Q07343 whole entry, looked up): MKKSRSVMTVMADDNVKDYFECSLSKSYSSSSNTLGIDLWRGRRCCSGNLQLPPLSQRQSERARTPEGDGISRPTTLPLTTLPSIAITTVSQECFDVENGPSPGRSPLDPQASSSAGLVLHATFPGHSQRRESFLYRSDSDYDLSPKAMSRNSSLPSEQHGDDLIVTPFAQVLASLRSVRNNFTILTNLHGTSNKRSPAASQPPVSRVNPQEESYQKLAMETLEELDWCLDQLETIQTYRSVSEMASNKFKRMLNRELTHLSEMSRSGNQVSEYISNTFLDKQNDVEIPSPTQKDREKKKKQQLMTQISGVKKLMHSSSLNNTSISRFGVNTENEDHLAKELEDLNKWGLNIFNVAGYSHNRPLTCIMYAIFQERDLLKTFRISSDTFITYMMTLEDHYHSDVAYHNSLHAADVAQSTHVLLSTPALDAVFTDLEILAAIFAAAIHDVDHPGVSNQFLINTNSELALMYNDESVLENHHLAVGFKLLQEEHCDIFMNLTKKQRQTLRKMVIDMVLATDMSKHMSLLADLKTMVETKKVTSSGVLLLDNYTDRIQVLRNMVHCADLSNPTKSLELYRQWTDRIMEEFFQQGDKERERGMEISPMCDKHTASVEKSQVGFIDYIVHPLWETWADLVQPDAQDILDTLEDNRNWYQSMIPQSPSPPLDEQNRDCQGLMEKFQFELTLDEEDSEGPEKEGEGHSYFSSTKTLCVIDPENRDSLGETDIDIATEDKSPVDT
Chain of Lysosomal acid glucosylceramidase (Homo sapiens) (P04062 whole entry, looked up): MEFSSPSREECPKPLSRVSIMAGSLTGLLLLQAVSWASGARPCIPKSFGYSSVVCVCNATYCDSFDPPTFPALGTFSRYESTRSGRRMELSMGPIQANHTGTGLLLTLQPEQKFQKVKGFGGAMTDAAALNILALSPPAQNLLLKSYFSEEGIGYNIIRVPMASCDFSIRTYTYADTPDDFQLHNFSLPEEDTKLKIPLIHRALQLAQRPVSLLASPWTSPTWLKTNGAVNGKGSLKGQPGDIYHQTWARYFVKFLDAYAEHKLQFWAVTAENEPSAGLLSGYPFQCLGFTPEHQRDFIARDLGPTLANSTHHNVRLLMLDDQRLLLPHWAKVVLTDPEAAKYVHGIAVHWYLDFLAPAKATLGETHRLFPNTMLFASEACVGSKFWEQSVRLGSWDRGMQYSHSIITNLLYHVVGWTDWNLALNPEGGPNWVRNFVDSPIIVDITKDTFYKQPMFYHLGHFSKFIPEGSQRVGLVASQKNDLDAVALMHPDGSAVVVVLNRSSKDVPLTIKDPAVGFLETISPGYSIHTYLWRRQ
Chain of Cytochrome P450 1A2 (Homo sapiens) (P05177 whole entry, looked up): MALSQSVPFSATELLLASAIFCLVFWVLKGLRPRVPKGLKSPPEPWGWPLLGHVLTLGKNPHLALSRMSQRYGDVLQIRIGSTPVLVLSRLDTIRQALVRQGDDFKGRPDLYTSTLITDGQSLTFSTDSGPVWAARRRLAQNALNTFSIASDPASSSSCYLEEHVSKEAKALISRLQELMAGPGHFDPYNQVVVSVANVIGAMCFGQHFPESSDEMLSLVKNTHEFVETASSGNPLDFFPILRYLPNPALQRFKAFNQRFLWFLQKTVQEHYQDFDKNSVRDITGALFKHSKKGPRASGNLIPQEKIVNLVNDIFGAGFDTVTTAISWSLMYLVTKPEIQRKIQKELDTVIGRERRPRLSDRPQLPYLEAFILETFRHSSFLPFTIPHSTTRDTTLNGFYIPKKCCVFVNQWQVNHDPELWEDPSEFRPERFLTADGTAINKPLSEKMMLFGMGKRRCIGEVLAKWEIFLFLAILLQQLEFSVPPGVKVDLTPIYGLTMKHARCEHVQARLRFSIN
Chain of Cytochrome P450 2C19 (Homo sapiens) (P33261 whole entry, looked up): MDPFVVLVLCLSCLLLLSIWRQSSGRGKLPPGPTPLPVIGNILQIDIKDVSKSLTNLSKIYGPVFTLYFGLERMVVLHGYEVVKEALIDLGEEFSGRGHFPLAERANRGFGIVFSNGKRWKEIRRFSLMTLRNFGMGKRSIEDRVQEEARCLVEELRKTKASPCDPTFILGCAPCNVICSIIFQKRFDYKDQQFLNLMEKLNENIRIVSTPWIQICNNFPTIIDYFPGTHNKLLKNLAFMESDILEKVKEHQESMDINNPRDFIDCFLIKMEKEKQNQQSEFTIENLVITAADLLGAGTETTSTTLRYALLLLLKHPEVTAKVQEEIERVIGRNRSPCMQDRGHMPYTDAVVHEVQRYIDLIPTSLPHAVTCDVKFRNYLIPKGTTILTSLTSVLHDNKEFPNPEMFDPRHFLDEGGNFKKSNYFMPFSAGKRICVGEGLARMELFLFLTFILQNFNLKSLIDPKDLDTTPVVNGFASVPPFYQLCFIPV

Turning to `COc1ccccc1CNc1ccnc(-c2ccccc2C(F)(F)F)n1`, the Potency is > 11.4 µM (inactive) in assay [1]; 10 µM (active) in assay [3]; > 46 µM (inactive) in assay [6]; > 46 µM (inactive) in assay [7]; 20 µM (active) in assay [14]. The activity change, negative = inhibition in assay [2] (setting [19]) is -18.3% (inactive); in assay [4], -19.1% (inactive); in assay [13] (at 57.5 µM (top of the series)), 5.29% (inactive). Moreover, the activity, negative = inhibition in [5] (setting [19]) is 4.24% (inactive). Moreover, the Potency entry in [8], in assay [9] and in assay [10] was “inactive” in each case. In addition, the activation in assay [11] is -5.47% (inactive). Moreover, the call in assay [12] was inactive. Further, the max response was -3.33% in assay [13] (setting [20]) and 2.88% in assay [13] (setting [21]).

For `CN1[C@@H]2CC[C@H]1CC(OC(=O)[C@@H](O)c1ccccc1)C2` (stereo partly specified), the Potency in assay [1] is > 11.4 µM (inactive). Moreover, the activity change, negative = inhibition was 9.45% (inactive) in [2] (at 7.69 µM (top of the series)), -8.08% (inactive) in assay [2] (at 17.2 µM (top of the series)), -8.54% (inactive) in [2] (at 38 µM (top of the series)) and 2.61% (inactive) in [13] (at 25.7 µM (top of the series)). The activity, negative = inhibition was -3.56% (inactive) in assay [5] (at 7.69 µM (top of the series)); 8.85% (inactive) in [5] (at 17.2 µM (top of the series)); -3.65% (inactive) and -0.465% (inactive) in assay [15] (parasite line A); 7.89% (inactive) and -12.1% (inactive) in [15] (parasite line B). Further, the Potency result in [8], in assay [9] and in assay [14] was “inactive” throughout. Besides, the figures for the max response in assay [13] (setting [20]) and in assay [13] (setting [21]) were 4.94% and 8.69%, respectively.

In the case of `Cc1cccc(CNc2ccnc(-c3ccc(C(=O)N(C)C)cc3)n2)c1`, the Potency in [1] was > 11.4 µM (inactive); in [3] it was 25.1 µM (active); in [6], > 46 µM (inactive); in assay [7], > 46 µM (inactive). Also, the activity change, negative = inhibition in assay [2] (setting [19]) is -17.2% (inactive); in [4], 6.95% (inactive); in assay [13] (at 57.5 µM (top of the series)), 7.06% (inactive). Also, the activity, negative = inhibition in [5] (setting [19]) was -2.13% (inactive). Moreover, the Potency entry in [8], in assay [16], in [17] and in assay [14] was “inactive” each time. Moreover, the result in assay [12] was inactive. Further, the figures for the max response in assay [13] (setting [20]) and in assay [13] (setting [21]) were -6.92% and 0.35%, respectively.

With `CN1CCCC[C@@H]1CCN1c2ccccc2Sc2ccc(S(C)=O)cc21` (stereo partly specified), the Potency in assay [1] was > 11.4 µM (inactive); in assay [6], > 20.6 µM (inactive) and > 46 µM (inactive); in [7], > 20.6 µM (inactive) and > 9.22 µM (inactive). Besides, the activity change, negative = inhibition was -6.82% (inactive) in assay [2] (at 7.69 µM (top of the series)), 10.1% (inactive) in assay [2] (at 17.2 µM (top of the series)), 1.36% (inactive) in [4] and -3.11% (inactive) in assay [13] (at 25.7 µM (top of the series)). The Potency entry in assay [3], in assay [8] and in assay [9] was “inactive” throughout. Besides, the activity, negative = inhibition is 0.0805% (inactive) in [5] (at 7.69 µM (top of the series)), -1.79% (inactive) in assay [5] (at 17.2 µM (top of the series)), 1.72% (inactive) in assay [15] (parasite line A) and 1.85% (inactive) in assay [15] (parasite line B). The max response is -6.84% in [13] (setting [20]) and -7.46% in [13] (setting [21]).

Take `Cc1ccccc1-c1nc(-n2ccnc2)c2ccccc2n1`: the Potency in [1] is > 11.4 µM (inactive); in assay [3] it was 0.316 µM (active); in assay [6], > 46 µM (inactive); in [7], > 46 µM (inactive); in assay [16] it was 0.398 µM (active); in assay [18], 5.01 µM (active). Also, the activity change, negative = inhibition in assay [2] (setting [19]) is -12.3% (inactive); in [4], -10.1% (inactive); in assay [13] (at 57.5 µM (top of the series)), 5.99% (inactive). In assay [5] (setting [19]), the activity, negative = inhibition is 0.874% (inactive). For the same compound, the Potency result in [8], in assay [10] and in [17] was “inactive” in each case. For the same compound, the max response was -6.87% in assay [13] (setting [20]) and -2.77% in assay [13] (setting [21]).

The values are drawn from PubChem BioAssay (NCATS).
